The text below walks through data of PubChem BioAssay AID743445 (Broad Institute, 2014).

A word on the inhibition: it is the relative decrease from the control value, in per cent.

SMILES strings stand for the structures. Among all 310,000 compounds or so, about 1,700 (0.55%) were called active. No stated cut-off is given here; in the data, active means inhibition above about 50%; inactive means the rest. The full list was thinned out, with actives kept by preference.

For this experiment, the target named is Histone-lysine N-methyltransferase NSD2 (Homo sapiens) (UniProt O96028). The experiment is described as follows: NSD2 histone methyltransferase inhibitors, primary screen, biochemical, AlphaScreen, single concentration, set 2 (AID 743445). Conditions: NSD2 peptide methylation, 120 min, at 12.5 µM, stronger effect = higher value.
Chain of Histone-lysine N-methyltransferase NSD2 (Homo sapiens) (O96028 whole entry, looked up): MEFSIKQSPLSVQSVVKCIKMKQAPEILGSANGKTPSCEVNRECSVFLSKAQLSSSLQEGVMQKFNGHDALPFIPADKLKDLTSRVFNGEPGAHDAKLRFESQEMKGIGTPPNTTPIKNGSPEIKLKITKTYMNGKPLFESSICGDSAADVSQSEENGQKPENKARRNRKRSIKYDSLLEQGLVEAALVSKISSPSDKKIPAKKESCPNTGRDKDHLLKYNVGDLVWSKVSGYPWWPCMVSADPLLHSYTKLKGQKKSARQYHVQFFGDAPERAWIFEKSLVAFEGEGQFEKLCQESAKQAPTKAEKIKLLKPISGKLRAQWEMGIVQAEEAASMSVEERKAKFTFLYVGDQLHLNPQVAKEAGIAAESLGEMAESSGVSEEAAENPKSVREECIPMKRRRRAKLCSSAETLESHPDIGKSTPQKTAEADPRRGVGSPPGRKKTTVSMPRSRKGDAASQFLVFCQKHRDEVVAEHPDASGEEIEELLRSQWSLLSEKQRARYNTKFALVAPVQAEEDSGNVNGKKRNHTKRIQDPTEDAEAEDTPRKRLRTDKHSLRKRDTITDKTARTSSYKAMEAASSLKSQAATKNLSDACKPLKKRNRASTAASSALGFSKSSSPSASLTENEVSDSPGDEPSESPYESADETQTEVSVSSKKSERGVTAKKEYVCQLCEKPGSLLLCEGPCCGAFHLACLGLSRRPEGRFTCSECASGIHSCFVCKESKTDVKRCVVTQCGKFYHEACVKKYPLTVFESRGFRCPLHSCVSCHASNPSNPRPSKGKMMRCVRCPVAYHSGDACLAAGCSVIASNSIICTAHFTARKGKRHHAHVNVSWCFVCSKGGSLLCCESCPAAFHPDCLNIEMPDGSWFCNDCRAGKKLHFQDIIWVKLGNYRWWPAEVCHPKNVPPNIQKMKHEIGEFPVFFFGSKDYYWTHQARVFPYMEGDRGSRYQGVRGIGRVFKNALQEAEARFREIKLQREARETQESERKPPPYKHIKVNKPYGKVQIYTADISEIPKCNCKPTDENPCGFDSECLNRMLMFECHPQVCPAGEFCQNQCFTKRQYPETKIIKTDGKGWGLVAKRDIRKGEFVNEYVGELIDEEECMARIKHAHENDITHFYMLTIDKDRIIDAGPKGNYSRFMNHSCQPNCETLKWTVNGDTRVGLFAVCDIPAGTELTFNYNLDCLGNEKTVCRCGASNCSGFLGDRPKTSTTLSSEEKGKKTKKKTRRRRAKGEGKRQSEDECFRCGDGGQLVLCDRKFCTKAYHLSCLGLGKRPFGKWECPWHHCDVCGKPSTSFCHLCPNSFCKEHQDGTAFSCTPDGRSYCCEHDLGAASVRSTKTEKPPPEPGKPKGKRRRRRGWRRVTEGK
Regarding `COc1cc(C(=O)Nn2c(CC(C)C)nc3ccccc3c2=O)cc(OC)c1OC`, the inhibition is -1.2% (inactive). Regarding `COc1ccccc1/C=C1\SC(=O)N(CCC(=O)N(C)C2CCS(=O)(=O)C2)C1=O` (stereo unspecified), the inhibition is 2.59% (inactive).

For `COC(=O)CNC(=O)c1ccccc1[N+](=O)[O-]`, the inhibition was 0.597% (inactive). The same measure for `COc1ccc(-c2cc(-c3nnc(SCC(=O)Nc4cccc5ccccc45)n3N)[nH]n2)cc1`: -2.83% (inactive). Consider `Cc1ccc(-c2nnc(SCC(=O)Nc3ccc(Oc4ccccc4)cc3)n2Cc2ccco2)cc1`, for which the inhibition is 0.417% (inactive).

Turning to `O=C(NCc1ccco1)C1CCCN(S(=O)(=O)c2ccc(Cl)s2)C1` (stereo unspecified), the inhibition is 1.68% (inactive). For `NC1=CC(=O)C(=O)c2cccnc21`, the inhibition is 122% (active). For the molecule `CCOc1ccc(Cl)cc1-c1cc(C(=O)NCc2cccs2)[nH]n1`, the inhibition is 0.509% (inactive). For the molecule `CN(CC(=O)Nc1ccc(F)cc1)C(=O)c1ccc(-c2ccc(Cl)cc2)o1`, the inhibition is -0.366% (inactive). The same measure for `CCOC(=O)c1csc(NC(=O)C2CCCN(S(=O)(=O)c3ccc(Cl)s3)C2)n1` (stereo unspecified): 2.06% (inactive). Consider `O=C(CN1CCC(NC(=O)NCc2ccccc2)CC1)Nc1ccc2c(c1)OCCO2`, for which the inhibition was -3.14% (inactive). For the molecule `CN(C)CCNC(=O)c1ccc(-c2cn3c(-c4ccc(Oc5ccccc5)cc4)cnc3cn2)cc1`, the inhibition is 1.51% (inactive). The same measure for `O=C(O)c1ccccc1N=N/C(=N/Nc1cc(S(=O)(=O)O)ccc1O)c1ccccc1`: 70.7% (active); for `O=S(=O)(c1ccccc1)N1CCC(c2nc3ccccc3o2)CC1`: -2.44% (inactive). The same measure for `O=C(CSc1nc2sc3c(c2c(=O)n1-c1ccccc1)CCCC3)NN=Cc1ccc(OCc2ccccc2)cc1`: 6.16% (inactive).

Consider `Cc1cc(C)cc(C(=O)NCCN2CCOCC2)c1`, for which the inhibition was 4.87% (inactive). On to `CCOc1ccc(/C=C/C(=O)OCC(=O)c2ccccc2OC)cc1OC`, for which the inhibition is -0.606% (inactive).

As to `CCC(=O)N1CCc2cc(S(=O)(=O)CCC(=O)N3CCN(c4ccccc4F)CC3)ccc21`, the inhibition is -2.83% (inactive).

With `O=C(CCS(=O)(=O)c1ccccc1)Nc1ccc(Cl)c(Cl)c1`, the inhibition is -0.439% (inactive). As to `CCOC(=O)C1=C(C)NC2=C(C(=O)CC(C)(C)C2)C1c1ccc2c(c1)OCO2` (stereo unspecified), the inhibition was 15.9% (inactive). The same measure for `COC(=O)c1nc(NC(=O)c2ccccc2)n[nH]1`: 64.1% (active); for `COc1cc(/C=C/C(=O)n2cnc3ccccc32)cc(OC)c1OC`: 0.939% (inactive). The same measure for `COc1ccc(-c2cc(NC=O)c3ncc(-c4cc(OC)c(OC)c(OC)c4)n3c2)c(OC)c1`: 2.63% (inactive); for `COc1ccc(S(=O)(=O)NC(C)C)cc1C(=O)NC1CCCCC1`: 0.027% (inactive). The same measure for `CCOC(=O)c1nnn(-c2nonc2OC)c1-c1ccccc1`: 113% (active); for `Cc1ccc(C(=O)N(Cc2ccccn2)CC2CCCO2)cc1` (stereo unspecified): -6.08% (inactive). Consider `COc1cccc(-c2cc3nc(NCc4ccccc4OC)n(C)c(=O)c3s2)c1`, for which the inhibition was -2.63% (inactive). The same measure for `O=C(Cc1ccccc1)NC(=S)Nc1ccc(N2CCCCC2)cc1`: 0.281% (inactive). Consider `COc1cccc(-c2ccc3c(c2)N(Cc2ccccc2OC)C(=O)C(C)S3)c1` (stereo unspecified), for which the inhibition was -0.375% (inactive). Consider `CCN(CC)S(=O)(=O)c1ccc(N2CCN(C)CC2)c(NC(=O)Nc2ccccc2F)c1`, for which the inhibition was 78.4% (active). The same measure for `O=C(NN=Cc1ccc(N2CCOCC2)cc1)c1cc2ccccc2cc1O`: -0.134% (inactive); for `O=C(CSc1nnc(-c2ccccc2)n1Cc1ccco1)Nc1ccccc1-c1ccccc1`: 6.7% (inactive); for `Cc1ccccc1CS(=O)(=O)Cc1ccc(C(=O)Nc2ccc(Cl)cc2)o1`: 1.09% (inactive). As for `COc1cc(C(=O)Nn2c(O)c(C3=c4ccccc4=NC3=O)sc2=S)ccc1O`, the inhibition is 51.8% (active). For `c1csc(-c2nnc(SCc3nc4ccccc4[nH]3)o2)c1`, the inhibition was -7.8% (inactive).

In the case of `Cc1cccc(N2C(=O)c3cccnc3C2=O)c1`, the inhibition was -1.99% (inactive). Regarding `CCOc1ccc(Oc2c(Cl)cnn(-c3ccc(C)cc3)c2=O)cc1`, the inhibition is -2.84% (inactive). The same measure for `COC(=O)c1nc(NC(=O)c2ccc(F)cc2)n[nH]1`: -3.85% (inactive); for `COc1ccc(-n2c(SCC(=O)NC3CCCC3)nnc2-c2ccncc2)cc1`: 7.3% (inactive).

Regarding `CC(=O)CC(CC(=O)NC1CCCCC1)c1ccccc1` (stereo unspecified), the inhibition was -4.05% (inactive). Regarding `O=C(Cn1c(=O)sc2ccccc21)Nc1ccc2c(c1)OCCO2`, the inhibition is 6.04% (inactive).

In the case of `COc1cccc(N2CCN(CC(=O)N(C)Cc3ccc(F)cc3)CC2)c1`, the inhibition is 2.97% (inactive). In the case of `O=C(NCc1cccs1)C1CCCN(S(=O)(=O)c2ccc([N+](=O)[O-])cc2)C1` (stereo unspecified), the inhibition was -2.05% (inactive). As to `O=C(Cn1cc(C(F)(F)F)ccc1=O)Nc1ccc2c(c1)OCCO2`, the inhibition is 58% (active). With `CCC(=O)N1CCc2cc(S(=O)(=O)NC(C(=O)N3CCc4ccccc4C3)C(C)C)ccc21` (stereo unspecified), the inhibition is 59.8% (active). As for `C=CCn1c(=NC(=O)c2ccc(S(=O)(=O)N3CCCC3)cc2)sc2cc(NC(C)=O)ccc21`, the inhibition is 96.1% (active). On to `O=C(NCc1cccs1)C1CCN(S(=O)(=O)c2ccccc2[N+](=O)[O-])CC1`, for which the inhibition was -1.94% (inactive). In the case of `CCOC(=O)C(=O)N(Cc1ccccc1)c1ccccc1C(=O)Nc1cc(OC)ccc1OC`, the inhibition was 3.11% (inactive). The same measure for `COc1cc(NC(=O)COC(=O)c2ccc([N+](=O)[O-])s2)cc(OC)c1OC`: 72.8% (active); for `CCCC1CCC2(CCCN2CCOC(=O)NCc2ccccc2)CC1` (stereo unspecified): -1.02% (inactive); for `CCN1CCN(C(=O)C2CCCN(S(=O)(=O)c3ccc(OC)c(OC)c3)C2)CC1` (stereo unspecified): -0.758% (inactive). In the case of `CCN1CCN(CCNC(=O)c2ccc3c(c2)NC(=O)/C(=C\c2cccc(Cl)c2)S3)CC1`, the inhibition was 2.99% (inactive).

As to `O=C(CNC(=O)c1ccccc1)Oc1ccc([N+](=O)[O-])cc1`, the inhibition was 53.4% (active). Take `COc1ccc(C(=O)N2CCCCC2c2cc(C(=O)Nc3ccc(F)c(Cl)c3)no2)cc1` (stereo unspecified): the inhibition was -0.843% (inactive). Consider `OC[C@@H]1CN(Cc2cccs2)C[C@H](n2cnc3c(NC4CCCC4)ncnc32)O1`, for which the inhibition is -1.52% (inactive).

With `CN(CCOc1ccccc1)Cc1nc2cc(Cl)ccc2c(=O)[nH]1`, the inhibition is -1.91% (inactive). With `COc1ccccc1C(=O)CSc1nnc(-c2ccccn2)n1-c1ccccc1`, the inhibition is -4.28% (inactive).

On to `COc1ccc(CNC(=O)c2nnn(CC(=O)Nc3cc(C)cc(C)c3)c2N)cc1`, for which the inhibition is 0.097% (inactive). For `CC1CCN(CCC(=O)Nc2ccccc2)CC1`, the inhibition is 51.1% (active). As for `Cc1occc1-c1nnc(SCC(=O)NC2CCCCC2)o1`, the inhibition was 0.775% (inactive). Regarding `O=C(NCCCn1ccnc1)C1CCCN(S(=O)(=O)c2cc(Cl)ccc2Cl)C1` (stereo unspecified), the inhibition was -2.69% (inactive). For the molecule `CCOc1ccc(CCN2C(=O)c3cccnc3C2=O)cc1OCC`, the inhibition is -2.42% (inactive). Regarding `Cc1cc(C)cc(NC(=O)N2CCC(N(C)CCC(C)C)CC2)c1`, the inhibition is 6.38% (inactive).

`CC(C)Nc1nc(NCCOc2ccccc2Cl)c2sccc2n1`: the inhibition is 2.58% (inactive). With `CCN1CCCC1CNC(=O)c1ccc2c(c1)NC(=O)/C(=C\c1ccccc1F)S2` (stereo unspecified), the inhibition was 21.8% (inactive).

Regarding `Cc1ccc(Nc2ncnc3c2cnn3C)c(C)c1`, the inhibition was -0.415% (inactive). Regarding `COc1ccc(-c2ccc(C(=O)NC(C)C)c3occc23)c(C)c1`, the inhibition is -1.69% (inactive). With `Cc1nc([N+](=O)[O-])cn1CC(=O)Nc1ccc(Cl)cc1`, the inhibition is -0.868% (inactive). In the case of `CCc1ccc(NC(=O)Cn2nnc(C(=O)NCc3ccc(OC)cc3)c2N)cc1`, the inhibition is -10.9% (inactive). For the molecule `CC(=O)Nc1cccc(-c2cc3nc(NCc4cccnc4)n(C)c(=O)c3s2)c1`, the inhibition is -4.37% (inactive).

`O=C(NCC1COc2ccccc2O1)c1ccc(NC(=O)c2cc(F)ccc2F)cc1` (stereo unspecified): the inhibition is -0.735% (inactive). The same measure for `CSc1ccc(CN2CCC2(C)C(=O)Nc2ccc(C)c(O)c2)cc1` (stereo unspecified): -2.34% (inactive); for `Cc1cccc(N=Nc2c(C)[nH]n(-c3ccccc3)c2=O)c1`: 9.54% (inactive); for `O=C(Nc1ccccc1)N1CCN(Cc2nc3ccccc3c(=O)[nH]2)CC1`: -3.56% (inactive).

Regarding `CCOc1ccccc1Nc1nnc(SCC(=O)Nc2cc(C)on2)s1`, the inhibition is -5.24% (inactive). For `Cc1cccc(OCCC(=O)Nc2ccccc2C(N)=O)c1`, the inhibition was 93.5% (active). For the molecule `Cc1ccc(-n2c(SCC(=O)Nc3ccc(S(=O)(=O)Nc4nccs4)cc3)nnc2-c2cccnc2)cc1`, the inhibition was 6.22% (inactive). Regarding `O=c1[nH]c(CN2CCOCC2)nc2cc(Cl)ccc12`, the inhibition was 108% (active). `COC(=O)[C@@H](Cc1ccccc1)NC(=O)NCCc1ccccc1`: the inhibition was 0.664% (inactive).

Consider `CCOc1ccc(-n2c(SCC(=O)Nc3cc(C)c(NC(=O)c4ccccc4)cc3OC)nnc2-c2cccc(Cl)c2)cc1`, for which the inhibition was 1.66% (inactive). With `COc1ccccc1N(C)S(=O)(=O)c1ccc(C(=O)N2CCC(C(N)=O)CC2)cc1`, the inhibition is -2.68% (inactive). Take `O=[N+]([O-])c1ccccc1Nc1ccc(O)cc1`: the inhibition is 81% (active). Regarding `COc1ccc(-n2c(SCC(=O)Nc3ccc(C)c(Cl)c3)nc3ccccc3c2=O)cc1`, the inhibition is 5.51% (inactive). As to `COc1ccc(NC(=O)C2Cc3c(-c4ccc(Cl)cc4)ccnc3O2)cc1` (stereo unspecified), the inhibition was 54.6% (active). Take `O=C(NCc1ccco1)c1nc(-c2ccccc2)n(-c2ccccc2)n1`: the inhibition is 59.6% (active). The same measure for `COC(=O)c1ccccc1N=Nc1c(C)[nH][nH]c1=O`: 0.329% (inactive); for `CCOC(=O)[C@]12CCCC=C1N(CCC1=CCCCC1)C(=O)[C@H](CC(=O)NCCCCc1ccccc1)C2`: 1.69% (inactive); for `COc1ccc(-n2c(SCC(=O)Nc3ccc4c(c3)OCCO4)nnc2-c2ccc(Cl)cc2)cc1`: 3.06% (inactive).

Turning to `Cc1ccc(S(=O)(=O)/N=C2\C=C(NS(=O)(=O)c3ccc(C)cc3)C(=O)c3ccccc32)cc1`, the inhibition is 186% (active). As to `CCCCN(C=O)c1c(CC)nc2c(OCc3ccccc3C(=O)OC)cccn12`, the inhibition is 2.37% (inactive). As for `CN(C)S(=O)(=O)c1cccc(NC(=O)COC(=O)/C=C/c2cccs2)c1`, the inhibition was -17% (inactive).
